Assay results published in PubChem BioAssay (NCATS).
Results filed as inconclusive are left out. A number with no mark means an inactive call. The call rests on the fitted dose curve; in most records, active means well fitted inhibition curve with a large enough effect; inconclusive means small, poorly fitted or top-dose-only effect; inactive means no such curve, though single readings can be large or run the other way.

Experiment: HTS Assay for Allosteric Antagonists of the Human D2 Dopamine Receptor: Hit Validation in HTRF (AID 624455);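 further: stable D1 dopamine receptor cell line scored for blocking the D1 response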
Details: Cells stably expressing D1 dopamine receptor, inhibition mode; series mostly up to 46.1 µM; activity, negative = inhibition: at the top concentration
How it was run: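 Hit validation in cells stably expressing the D1 dopamine receptor, run in HTRF format. Compounds were tested for their ability to inhibit the D1-mediated response.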
On the % scale 0 is the no-effect control and ±100 the full control effect.

Structure (SMILES) | activity, negative = inhibition [%]
CCO/C([O-])=N/c1c[n+](N2CCOCC2)no1 | -100
NC(=O)c1cn(Cc2c(F)cccc2F)nn1 | -1.78
CN(C)CC[C@@H](c1ccc(Br)cc1)c1ccccn1 | 3.41
CC(=O)OC(C)C[N+](C)(C)C (configuration not stated) | -5.53
CC(=O)OCC1=C(C(=O)O)N2C(=O)[C@@H](NC(=O)Cc3cccs3)[C@H]2SC1 | -4.82
CSc1ccc(C(=O)c2[nH]c(=O)[nH]c2C)cc1 | 3.41
CNC1(C)C2CCC(C2)C1(C)C (configuration not stated) | 13.9
CCCOc1ccccc1-c1nc2n[nH]nc2c(=O)[nH]1 | 8.59
CCc1cccc(N(C)C(N)=Nc2cccc3ccccc23)c1 | 1.17
CN1C(=O)CC[C@H]1c1cccnc1 | -0.826
NC(N)=N/N=C/c1c(Cl)cccc1Cl | -11.1
CN(C)C(=O)Oc1cccc([N+](C)(C)C)c1 | 4.65
CCCN(CCC)CCc1cccc2c1CC(=O)N2 | -11.3
O=C(O)CN(CCOCCOCCN(CC(=O)O)CC(=O)O)CC(=O)O | -10.9
CCCNC(C)C(=O)Nc1ccccc1C (configuration not stated) | -1.78
O=C(O)CP(=O)(O)O | 16.9

Structure (SMILES) | activity, negative = inhibition [%]
CCNC(=O)N1CCN(CCCC(c2ccc(F)cc2)c2ccc(F)cc2)CC1 | 11.5
NC/C=C/C(=O)O | -4.45
NC1=NCC2c3ccccc3Cc3ccccc3N12 (configuration not stated) | 32.9
C=CCc1ccccc1OCC(O)CNC(C)C (configuration not stated) | -2.18
O=C(O)CN(CCN(CC(=O)O)CC(=O)O)CCN(CC(=O)O)CC(=O)O | -2.22
O=C1CC2(CCCC2)CC(=O)N1CCCCN1CCN(c2ncccn2)CC1 | -0.0944
CCCN(CCC)C(=O)C(CCC(=O)O)NC(=O)c1ccccc1 (configuration not stated) | -4.03
Cc1nnc(SCC2=C(C(=O)O)N3C(=O)[C@@H](NC(=O)Cn4cnnn4)[C@H]3SC2)s1 | -0.719
COCCc1ccc(OCC(O)CNC(C)C)cc1 (configuration not stated) | 1.46
CC(=O)Oc1cc(C(C)C)c(OCCN(C)C)cc1C | 9.06
COC(=O)C1=C(C)NC(C)=C(C(=O)OC(C)(C)CN(C)CCC(c2ccccc2)c2ccccc2)C1c1cccc([N+](=O)[O-])c1 (configuration not stated) | -4.4
COc1cc(C(=O)OCCCN2CCCN(CCCOC(=O)c3cc(OC)c(OC)c(OC)c3)CC2)cc(OC)c1OC | -6.35
CN(C)C(=O)Oc1ccc[n+](C)c1 | 0.708
CCCC(C(=O)OCCN(CC)CC)(c1ccccc1)c1ccccc1 | 6.07
COc1ccc([C@@H]2Sc3ccccc3N(CCN(C)C)C(=O)[C@@H]2OC(C)=O)cc1 | 1.38
Fc1ccc(C(c2ccc(F)cc2)N2CCN(C/C=C/c3ccccc3)CC2)cc1 | -4.89
